The source of these data is PubChem BioAssay (NCATS).

The target in assay [1] is Lysosomal acid glucosylceramidase (Homo sapiens) (UniProt P04062). Nature of the assay: Glucocerebrosidase-p2 (AID 348; in the data active = potency below about 10 µM; also: potency is read from the fitted curve at half-maximal effect). The following applies: purified GBA, blue fluorogenic substrate, 40 min. The procedure, abridged: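 Compounds titrated from 0.6 nM upwards against 0.2 nM enzyme in pH 5.9 citric acid/KH2PO4, taurocholate, tween-20; blue fluorogenic substrate 80 uM, 40 min room temperature, stopped and read Ex 365/Em 440 for AC50.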
Sequence of Lysosomal acid glucosylceramidase (Homo sapiens) (P04062 whole entry, looked up): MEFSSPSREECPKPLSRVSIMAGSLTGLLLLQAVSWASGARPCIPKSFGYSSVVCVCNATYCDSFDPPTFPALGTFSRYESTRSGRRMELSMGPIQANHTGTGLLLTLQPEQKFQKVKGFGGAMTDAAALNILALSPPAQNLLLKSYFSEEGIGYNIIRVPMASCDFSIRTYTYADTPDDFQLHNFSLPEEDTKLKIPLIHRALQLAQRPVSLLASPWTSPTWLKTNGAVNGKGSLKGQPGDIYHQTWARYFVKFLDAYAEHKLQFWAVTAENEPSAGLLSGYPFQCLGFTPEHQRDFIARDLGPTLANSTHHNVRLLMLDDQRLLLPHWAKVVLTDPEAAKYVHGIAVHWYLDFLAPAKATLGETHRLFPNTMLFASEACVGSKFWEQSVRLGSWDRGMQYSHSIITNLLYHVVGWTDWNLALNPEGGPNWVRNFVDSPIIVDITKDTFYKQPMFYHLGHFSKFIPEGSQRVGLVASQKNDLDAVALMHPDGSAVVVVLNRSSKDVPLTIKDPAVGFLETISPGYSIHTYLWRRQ

Assay [2] can be described thus: AP1 Signaling Pathway (AID 357).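 Also: ME-180 reporter cells stimulated with EGF at its EC50 level; % is scaled to controls: 0 for no effect and ±100 for the full control effect.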 The conditions noted are these: ME-180 AP-1-bla reporter, EGF-induced, beta-lactamase ratio, 5 h; at 7.69 µM (top of the series) unless noted. In outline:
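First, ME-180 AP-1-bla cells were cultured overnight at 37 °C in low-serum Opti-MEM. Next, titrated compounds with EC50 EGF were incubated 5 hours. Finally, CCF4 was added for 2.5 hours and the 460/530 nm ratio recorded.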

In assay [3] the target is Cytochrome P450 1A2 (Homo sapiens) (UniProt P05177). Nature of the assay: p450-cyp1a2 (AID 410; calls by dose curve; also: potency is read from the fitted curve at half-maximal effect;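 as to activity change, negative = inhibition: -100% = full effect of reference inhibitor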). The conditions noted are these: recombinant CYP1A2, luciferin-ME demethylation, luminescence; series mostly up to 11.4 µM. The procedure, abridged: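 Human CYP1A2 (20nM) demethylated Luciferin-ME at its Km (100uM) in 100mM KPO4. After 10 min compound preincubation, NADPH regeneration ran the reaction 60 min at room temperature. Luciferin was read by luminescence, normalized to 57 uM furafylline.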
Sequence of Cytochrome P450 1A2 (Homo sapiens) (P05177 whole entry, looked up): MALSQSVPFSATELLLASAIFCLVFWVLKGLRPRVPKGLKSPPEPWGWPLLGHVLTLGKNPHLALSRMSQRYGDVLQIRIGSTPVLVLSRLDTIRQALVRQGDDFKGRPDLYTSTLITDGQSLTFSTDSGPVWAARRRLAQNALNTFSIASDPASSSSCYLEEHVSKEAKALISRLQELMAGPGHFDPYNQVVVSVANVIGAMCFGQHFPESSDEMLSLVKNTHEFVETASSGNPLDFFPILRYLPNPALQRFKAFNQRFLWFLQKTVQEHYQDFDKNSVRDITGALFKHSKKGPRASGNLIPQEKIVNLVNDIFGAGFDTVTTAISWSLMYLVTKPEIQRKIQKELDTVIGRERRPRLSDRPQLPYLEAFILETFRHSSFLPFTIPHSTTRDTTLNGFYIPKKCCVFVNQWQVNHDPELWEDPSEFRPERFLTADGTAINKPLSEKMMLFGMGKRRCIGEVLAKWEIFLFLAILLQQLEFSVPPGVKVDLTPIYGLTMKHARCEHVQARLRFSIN

Assay [4] can be described thus: NFAT Signaling Pathway (AID 444).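 Also: carbachol stimulus at about its EC50 of 1 µM final; % is scaled to controls: 0 for no effect and ±100 for the full control effect.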 The following applies: Jurkat NFAT-bla M1, carbachol, beta-lactamase ratio, 5 h; at 7.69 µM (top of the series) unless noted. The procedure, abridged: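 Read-out: CCF4 FRET ratio (460 nm/530 nm) after 1 h RT dye loading, used for %activity and AC50 from titration series. Cells: Jurkat NFAT-β-lactamase/M1 line, treated with compound plus 1 uM carbachol for 5 h, 37 °C.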

Assay [5] can be described thus: Stat Signaling Pathway (AID 446).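 Also: ME-180 cervical cancer cells given 40 pM IL-6 alongside compound; SIE-controlled beta-lactamase reporter measured as 460/530 nm FRET emission ratio; % is scaled to controls: 0 for no effect and ±100 for the full control effect.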 The conditions noted are these: ME-180 (cervical carcinoma) SIE beta-lactamase reporter, IL-6 stimulated, 5 h; at 7.69 µM (top of the series) unless noted. In outline: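 IL-6/STAT signaling read in ME-180 cells via an SIE beta-lactamase reporter. Stimulus was 40 pM IL-6 (its AC50) for 5 hrs, so both activation and inhibition register.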
In assay [6] the target is Glucocorticoid receptor (Homo sapiens) (UniProt P04150). The experiment in a line: GR-GFP Redistribution (AID 450;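 active = compounds whose dose series gives a full or clear partial fitted curve of increased nuclear translocation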; also: potency is read from the fitted curve at half-maximal effect). The following applies: U2OS GR-GFP nuclear translocation, laser cytometry, 2 h.
Sequence of Glucocorticoid receptor (Homo sapiens) (P04150 whole entry, looked up): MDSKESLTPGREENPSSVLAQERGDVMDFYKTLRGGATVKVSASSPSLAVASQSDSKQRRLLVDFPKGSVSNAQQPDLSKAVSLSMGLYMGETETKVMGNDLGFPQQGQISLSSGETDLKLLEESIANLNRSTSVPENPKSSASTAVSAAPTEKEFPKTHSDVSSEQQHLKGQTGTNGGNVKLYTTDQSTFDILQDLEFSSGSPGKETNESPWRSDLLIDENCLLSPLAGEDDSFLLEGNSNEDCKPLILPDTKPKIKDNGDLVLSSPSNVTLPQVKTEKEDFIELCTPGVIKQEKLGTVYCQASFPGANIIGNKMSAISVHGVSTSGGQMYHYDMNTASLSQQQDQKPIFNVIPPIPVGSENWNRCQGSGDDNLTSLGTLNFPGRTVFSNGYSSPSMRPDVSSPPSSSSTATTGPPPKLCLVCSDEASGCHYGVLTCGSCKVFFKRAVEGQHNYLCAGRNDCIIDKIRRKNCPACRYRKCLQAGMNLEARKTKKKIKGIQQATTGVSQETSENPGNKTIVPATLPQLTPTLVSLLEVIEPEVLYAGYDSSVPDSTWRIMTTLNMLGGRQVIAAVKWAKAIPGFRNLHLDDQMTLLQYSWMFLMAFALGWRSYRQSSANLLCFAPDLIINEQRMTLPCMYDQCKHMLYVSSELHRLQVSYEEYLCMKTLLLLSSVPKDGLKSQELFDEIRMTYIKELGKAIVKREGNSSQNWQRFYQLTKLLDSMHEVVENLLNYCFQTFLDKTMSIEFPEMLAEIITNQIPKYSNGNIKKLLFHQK
Assay [7] shares this target. Nature of the assay: GR-EFC Redistribution (AID 451; calls by dose curve; also: potency is read from the fitted curve at half-maximal effect). The following applies: CHO-K1 GR-EFC translocation, beta-gal luminescence, 2 h. The procedure, abridged:
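Translocation of GR-ED fusion to nuclear EA restores b-gal, read by luminescence after 1 h room-temperature detection. Engineered CHO-K1 biosensor cells, 1,000/well, exposed 2 h at 37 C to titrations up to 46 uM final.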

Assay [8] deals with Mitogen-activated protein kinase 10 (Mus musculus) (UniProt Q61831). Nature of the assay: JNK3 AlphaScreen Assay (AID 530).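 Also: kinase came from lysate of stimulated human HepG2 cells; signal reports phosphorylation of biotinylated GST-cJun 1-79 at Ser73 with 10 µM ATP; % is scaled to controls: 0 for no effect and ±100 for the full control effect.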 The conditions noted are these: JNK3 lysate, c-Jun phosphorylation; series mostly up to 11.4 µM. In outline: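 Room-temperature AlphaScreen kinase assay; pre-activated HepG2 lysate as JNK3 source, biotin-GST-cJun(1-79) substrate, 10 uM ATP, compound 15 min preincubation.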

For assay [9], the target named is 3',5'-cyclic-AMP phosphodiesterase 4B (Homo sapiens) (UniProt Q07343). The experiment in a line: qHTS Assay for Inhibitors of PDE-IV (AID 607; active = well fitted activation curve with a large enough effect in the main read-out, with a control signal flat, not every such curve was filed as active; also: % of control where 0% means no effect). The conditions noted are these: HEK293 ACTOne CNG channel cells, membrane potential fluorescence; series mostly up to 22.9 µM. In outline:
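Live HEK293 cells with a modified cyclic nucleotide-gated (CNG) channel report intracellular cAMP via membrane-potential dye fluorescence (ex 535/em 590 nm). Endogenous PDE-IV was targeted. Compounds were tested at up to 22.9 uM final; RO 20-1724 100 uM served as control.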

Assay [10] has as its target Ubiquitin carboxyl-terminal hydrolase 1 (Homo sapiens) (UniProt O94782). The experiment in a line: Inhibitors of USP1/UAF1: Pilot qHTS (AID 504865; active = well fitted curve in the direction sought with a large enough effect; an effect the other way counts as inactive or inconclusive;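 also: rhodamine fluorescence freed from ubiquitin-rhodamine substrate followed over time; top concentration of the series differs between compounds; % is scaled to controls: 0 for no effect and ±100 for the full control effect; nearly all actives have a fitted effect of over 35% in size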). The conditions noted are these: purified USP1/UAF1, Ub-rhodamine cleavage fluorescence; series mostly up to 114 µM. In outline:
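Enzyme-free wells gave the negative control, while test wells held 1nM USP1/UAF1 preincubated with compound for 15 min at room temperature. Ub-Rho at 150nM final started the reaction, and fluorescence at 480/540 nm was recorded kinetically.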

The nature of assay [11]: qHTS profiling for inhibitors of Plasmodium falciparum proliferation (AID 504749; active = well fitted curve in the direction sought with a large enough effect; an effect the other way counts as inactive or inconclusive;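 also: 0% = DMSO vehicle and full inhibition = artemisinin control; nearly all actives have a fitted effect of over 60% in size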). The conditions noted are these: P. falciparum in erythrocytes, SYBR Green DNA, 72 h, at 28.7 µM (top of the series). The procedure, abridged:
(§1)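 Three-day growth assay of blood-stage parasites in erythrocytes (0.3% parasitemia, 2.5% hematocrit) at 37 C, 5% CO2, quantified by SYBR Green DNA staining after overnight detergent lysis.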

The subject of the next assay is AS120. The description is as above. The conditions noted are these: P. falciparum in erythrocytes, SYBR Green DNA, 72 h; series mostly up to 28.7 µM. In outline: as §1
Another assay has as its system CP203. The assay is described as above. The following applies: P. falciparum in erythrocytes, SYBR Green DNA, 72 h; series mostly up to 28.7 µM. The procedure, abridged: as §1
A further assay has as its system DFO2036. The description is as above. The following applies: P. falciparum in erythrocytes, SYBR Green DNA, 72 h; series mostly up to 28.7 µM. In outline: as §1
The test system of the next assay is W2. Described as above. The following applies: P. falciparum in erythrocytes, SYBR Green DNA, 72 h; series mostly up to 28.7 µM. The procedure, abridged:
as §1

A short description of assay [12]: qHTS Assay for Inhibitors of Fructose-1,6-bisphosphate Aldolase from Giardia Lamblia: Coupling assay counterscreen confirmation (AID 2795; active = well fitted curve in the direction sought with a large enough effect; an effect the other way counts as inactive or inconclusive; also: % is scaled to controls: 0 for no effect and ±100 for the full control effect; nearly all actives have a fitted effect of over 55% in size). The following applies: GAPDH coupling enzyme counterscreen, biochemical; series mostly up to 57.5 µM. The procedure, abridged:
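Readings at 525 nm excitation and 598 nm emission follow a two-step room-temperature protocol: 10 min of compound (up to 57.5 uM final) with coupling enzyme reagent, then 20 min with substrate and AmpLite Red detection reagent.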

Assay [13] concerns the target Cytochrome P450 3A4 (Homo sapiens) (UniProt P08684). The experiment in a line: qHTS Assay for Activators of Cytochrome P450 3A4 (AID 885; active = well fitted curve in the direction sought with a large enough effect; an effect the other way counts as inactive or inconclusive; also: nearly all actives have a fitted effect of over 65% in size). The conditions noted are these: recombinant CYP3A4, Luciferin-PPXE luminescence, 60 min; series mostly up to 11.4 µM. In outline:
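Quantitative HTS format: compounds preincubated with 20nM human CYP3A4 and Luciferin-PPXE substrate at KM, reaction started by NADPH regeneration, stopped after 60 min, luciferase luminescence read 20 min later.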

Assay [14] is described as follows: Confirmation and Secondary Assay for Modulators of Hemoglobin Beta Chain Splicing at IVS2 654 locus (AID 910; active = well fitted curve in the direction sought with a large enough effect; an effect the other way counts as inactive or inconclusive;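 also: HeLa cells stably carrying EGFP split by mutant beta-globin IVS2-654 intron; per-well total GFP intensity by laser scanning cytometry after 2-day treatment; % of control where 0% means no effect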). The conditions noted are these: HeLa EGFP-654 splicing reporter, GFP fluorescence, 48 h; series mostly up to 38.3 µM. The procedure, abridged:
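Readout: per-well total peak green fluorescence (488 nm ex, 500–520 nm em) from objects 5–250 µm, reflecting correct splicing of an EGFP-654 reporter. Compounds were applied for 2 days at 37 °C to overnight-plated HeLa EGFP-654 cells; controls were DMSO and 500 nM IVS2-654 PNA.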

Assay [15] in a line: Confirmation and Secondary Assay for Modulators of Hemoglobin Beta Chain Splicing at IVS2 705 locus (AID 930; active = well fitted curve in the direction sought with a large enough effect; an effect the other way counts as inactive or inconclusive;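 also: HeLa cells stably expressing the EGFP-705 splicing reporter; GFP fluorescence per well restored by corrected splicing of the IVS2-705 intron in EGFP; % of control where 0% means no effect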). The conditions noted are these: HeLa EGFP-705 splicing reporter, GFP fluorescence, 48 h; series mostly up to 38.3 µM. The procedure, abridged: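 First, HeLa EGFP-705 cells are seeded at 500/well in Optimem with 2% FCS and left overnight. Next, compound or DMSO is added for 2 days. Finally wells are laser-scanned and total peak GFP intensity scored.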

Unmarked numbers belong to inactive results. Results filed as inconclusive are left out. The list shows a part of the results. Calls of active or inactive are those of the source. Unless noted, calls follow the shape of the dose curve; as a rule, active = well fitted curve in either direction with a large enough effect (not every such curve was filed as active); inconclusive = small, poorly fitted or top-dose-only effect, or another doubt; inactive = flat fitted curve, though single readings scatter.

Sequence of 3',5'-cyclic-AMP phosphodiesterase 4B (Homo sapiens) (Q07343 whole entry, looked up): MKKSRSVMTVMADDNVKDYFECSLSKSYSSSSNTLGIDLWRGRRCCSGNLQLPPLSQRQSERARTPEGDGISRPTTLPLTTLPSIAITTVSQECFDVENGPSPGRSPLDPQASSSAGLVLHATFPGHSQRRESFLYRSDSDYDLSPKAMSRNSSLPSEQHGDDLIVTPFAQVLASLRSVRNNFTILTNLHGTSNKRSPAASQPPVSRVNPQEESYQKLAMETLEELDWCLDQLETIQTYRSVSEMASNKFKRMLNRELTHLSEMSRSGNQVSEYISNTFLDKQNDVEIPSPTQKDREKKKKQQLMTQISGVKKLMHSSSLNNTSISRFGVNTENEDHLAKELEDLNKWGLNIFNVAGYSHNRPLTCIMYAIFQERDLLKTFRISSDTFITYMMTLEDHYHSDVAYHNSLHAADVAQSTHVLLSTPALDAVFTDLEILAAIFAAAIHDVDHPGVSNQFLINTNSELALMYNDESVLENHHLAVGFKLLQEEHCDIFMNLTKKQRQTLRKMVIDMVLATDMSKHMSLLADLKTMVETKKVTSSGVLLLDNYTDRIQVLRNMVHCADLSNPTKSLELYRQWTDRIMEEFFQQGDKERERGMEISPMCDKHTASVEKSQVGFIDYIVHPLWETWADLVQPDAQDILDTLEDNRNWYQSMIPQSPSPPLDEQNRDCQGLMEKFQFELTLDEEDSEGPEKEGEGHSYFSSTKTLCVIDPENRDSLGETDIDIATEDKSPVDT
Sequence of Ubiquitin carboxyl-terminal hydrolase 1 (Homo sapiens) (O94782 whole entry, looked up): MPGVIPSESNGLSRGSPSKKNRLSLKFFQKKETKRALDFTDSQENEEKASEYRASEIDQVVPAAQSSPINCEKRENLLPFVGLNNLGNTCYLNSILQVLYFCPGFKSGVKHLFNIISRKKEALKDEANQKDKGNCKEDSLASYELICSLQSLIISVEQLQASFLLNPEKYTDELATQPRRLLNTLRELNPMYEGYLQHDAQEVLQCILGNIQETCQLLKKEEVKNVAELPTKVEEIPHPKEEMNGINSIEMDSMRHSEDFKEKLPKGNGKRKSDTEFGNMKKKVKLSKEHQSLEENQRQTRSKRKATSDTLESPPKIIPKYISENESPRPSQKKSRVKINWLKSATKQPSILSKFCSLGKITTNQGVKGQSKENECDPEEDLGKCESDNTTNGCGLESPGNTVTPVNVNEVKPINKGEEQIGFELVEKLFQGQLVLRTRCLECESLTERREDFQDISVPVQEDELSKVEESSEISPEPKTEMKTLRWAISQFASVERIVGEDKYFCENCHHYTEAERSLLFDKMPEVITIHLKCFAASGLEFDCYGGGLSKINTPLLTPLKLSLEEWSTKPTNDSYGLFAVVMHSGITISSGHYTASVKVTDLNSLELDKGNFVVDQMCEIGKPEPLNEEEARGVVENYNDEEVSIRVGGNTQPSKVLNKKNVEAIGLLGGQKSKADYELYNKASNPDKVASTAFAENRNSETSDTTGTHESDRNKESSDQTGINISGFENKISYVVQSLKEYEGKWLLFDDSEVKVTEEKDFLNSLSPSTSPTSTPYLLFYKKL
Sequence of Cytochrome P450 3A4 (Homo sapiens) (P08684 whole entry, looked up): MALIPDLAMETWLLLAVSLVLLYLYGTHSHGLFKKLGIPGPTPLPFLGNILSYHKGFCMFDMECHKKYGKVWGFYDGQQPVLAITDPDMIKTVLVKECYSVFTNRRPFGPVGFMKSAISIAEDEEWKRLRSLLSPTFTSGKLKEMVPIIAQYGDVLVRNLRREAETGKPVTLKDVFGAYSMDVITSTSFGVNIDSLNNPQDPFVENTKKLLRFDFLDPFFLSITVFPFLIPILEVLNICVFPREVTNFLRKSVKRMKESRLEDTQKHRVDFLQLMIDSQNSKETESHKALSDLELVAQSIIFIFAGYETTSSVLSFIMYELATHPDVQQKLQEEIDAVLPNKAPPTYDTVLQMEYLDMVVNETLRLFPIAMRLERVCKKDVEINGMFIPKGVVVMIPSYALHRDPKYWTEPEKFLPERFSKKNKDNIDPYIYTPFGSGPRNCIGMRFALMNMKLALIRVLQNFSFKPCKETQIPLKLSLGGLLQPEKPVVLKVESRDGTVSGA

Regarding `Cn1c(=S)c2[nH]c(SCCN3CCCC3)nc2n(C)c1=O`, the values for the Potency in assay [1], in [6] and in assay [7] were greater than 11.4 µM, greater than 46 µM and greater than 9.22 µM, respectively. Also, the activity change, negative = inhibition was -5.98% in assay [2], -29.7% [at 2.29 µM] in assay [3] and 11.4% in [4]. Further, in assay [5], the activity, negative = inhibition was -0.274%. The Potency entry in [8] is “inactive”.

`NS(=O)(=O)c1cc2c(cc1Cl)N[C@H](Cc1ccccc1)NS2(=O)=O`: the Potency was greater than 11.4 µM in assay [1], 3.16 µM (active) in assay [3], greater than 46 µM in assay [6] and greater than 9.22 µM in assay [7]. For the same compound, the values for the activity change, negative = inhibition in assay [2] and in [4] were -4.23% and 23.7%, respectively. Also, the activity, negative = inhibition in assay [5] was 1.94%; in assay [11] (parasite line A) it was 6.22%; in assay [11] (parasite line B) it was -2.36%. Besides, the Potency result (in [8]; in [9]; in [10]; with AS120; in the assay with CP203; with DFO2036) was “inactive” in each case. Besides, the Potency entry in the assay with W2 is “inactive”.

For the compound `CCN(CC(=O)Nc1ccc(S(=O)(=O)N2CCCC2)cc1)CC(=O)Nc1cccc(OC)c1`, in assay [12], the result was inactive.

Consider `O=C(O)c1c[nH]c2cc(OCc3ccccc3)ccc2c1=O`, for which the Potency was greater than 11.4 µM in [1], greater than 46 µM in assay [6] and greater than 9.22 µM in [7]. The activity change, negative = inhibition in [2] was -8.18%; in assay [4], 5.14%. Also, the Potency result in assay [3], in assay [8] and in [9] was “inactive” each time. Further, in [5], the activity, negative = inhibition was -8.65%.

With `NCCCc1ccc2oc3ccccc3c2c1`, the Potency is greater than 11.4 µM in assay [1], 0.0316 µM (active) in assay [3], greater than 46 µM in assay [6] and greater than 9.22 µM in assay [7]. Besides, the activity change, negative = inhibition in assay [2] was 19.9%; in [4], 14.4%. For the same compound, the activity, negative = inhibition in assay [5] is 0.365%. Moreover, the Potency entry in [8] and in [9] was “inactive” in each case.

Take `NCc1ccc(C(=O)O)cc1`: the Potency in [1] is greater than 11.4 µM; in assay [6], greater than 46 µM; in [7] it was greater than 9.22 µM. Further, the activity change, negative = inhibition was 3.17% in assay [2], -4.8% [at 2.29 µM] in [3] and 6.92% in assay [4]. Moreover, in assay [5], the activity, negative = inhibition was -2.22%. Also, the Potency entry in assay [8] is “inactive”.

With `CC1(C)O[C@H]2[C@@H](c3[nH]nc4c(=O)[nH]c(=O)[nH]c34)OC[C@H]2O1`, the Potency in [1] is greater than 11.4 µM; in assay [6], greater than 46 µM; in [7], greater than 9.22 µM. The activity change, negative = inhibition was 8.08% in assay [2] and -14.8% in assay [4]. The Potency result in [3], in assay [8] and in assay [9] was “inactive” throughout. Further, the activity, negative = inhibition in assay [5] is 8.45%.

For the compound `CN(C)c1ccc(-c2cc(NCc3ccccc3)ncn2)cc1`, the Potency in [1] was greater than 11.4 µM; in [3], 1 µM (active); in assay [6] it was greater than 46 µM; in assay [7] it was greater than 46 µM. In addition, the activity change, negative = inhibition in [2] is -19.2%; in assay [4], 12.6%. Also, in [5], the activity, negative = inhibition is -7.24%. Besides, the Potency entry in assay [8], in [9], in assay [13] and in [10] was “inactive” in each case. Moreover, the compound was called inactive in [14] and in [15].
